Measurements taken from PubChem BioAssay (NCI).
“And” between values parts separate entries of the source, which are not always exact repeats. Equal entries are not always repeated. Compounds without any hit were thinned out: in the full panel of roughly 79,000, 15% have a hit. The source made the active and inactive calls. No stated cut-off is given here; in the data, active means growth inhibition above about 70%; inactive means the rest.

Legend:
[1] = NCI Yeast Anticancer Drug Screen. Data for the rad50 strain (AID 155);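 further: 0% = growth of vehicle-only cultures of the same strain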; details: S. cerevisiae rad50 strain growth inhibition, active compounds read high; at 50.0 µM unless noted
Outline: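 Relative growth inhibition (compound vs vehicle) was measured in yeast with a defined repair-gene alteration.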

[2] = NCI Yeast Anticancer Drug Screen. Data for the mec2-1 strain (AID 157); details: S. cerevisiae mec2-1 strain, active compounds read high; at 50.0 µM unless noted
Outline: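 Readout is yeast growth inhibition, normalised to vehicle-treated controls, in the mec2-1 strain exposed to compound.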

[3] = NCI Yeast Anticancer Drug Screen. Data for the sgs1 mgt1 strain (AID 161);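 further: 0% = growth of cultures given vehicle only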; details: S. cerevisiae sgs1 mgt1 strain, active compounds read high; at 50.0 µM unless noted
Outline: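 Percent growth inhibition was derived by comparing compound-exposed mutant yeast with vehicle-exposed cultures. The strain carries alterations in DNA damage repair.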

[4] = NCI Yeast Anticancer Drug Screen. Data for the cln2 rad14 strain (AID 165);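 further: 0% = growth equal to vehicle treated cultures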; details: S. cerevisiae cln2 rad14 strain, active compounds read high; at 50.0 µM unless noted
Outline: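 Relative to vehicle controls, growth inhibition of compound-treated cln2 rad14 yeast was recorded.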

[5] = NCI Yeast Anticancer Drug Screen. Data for the bub3 strain (AID 167); details: S. cerevisiae bub3 mutant strain, active compounds read high; at 50.0 µM unless noted
Outline: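 Screening used yeast with an engineered genetic alteration affecting cell cycle control. Compound-exposed cultures were compared with vehicle cultures, and reduced growth was taken as inhibition.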

[6] = NCI Yeast Anticancer Drug Screen. Data for the mlh1 rad18 strain (AID 175); details: S. cerevisiae mlh1 rad18 strain growth inhibition, active compounds read high; at 50.0 µM unless noted
Outline: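 Test agents were incubated with a yeast strain of defined genotype (DNA damage repair defect). Inhibition of growth was derived by comparison with vehicle-exposed cultures.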

Measured: growth inhibition

Cc1cc(C(=O)O)cc(C)c1N(C)C=O
inactive: [1] -0.8% | [2] 6.25% | [3] 3.15% | [4] 2.35% | [5] -1.05% | [6] 4.45%

O=C1c2ccccc2C(=O)c2cc3nc4c5ccccc5c5ccccc5c4nc3cc21
inactive: [1] -35% | [2] -21.2% | [3] -27.2% | [4] -37.6% | [5] 3.35% | [6] -13.6%

CCCCCCCCN1C(=O)CCC1=O
inactive: [1] -1.45% | [2] -19.4% | [3] -6.3% | [4] 0.5% | [5] -14.9% | [6] -0.5%

CC(=O)c1cc([N+](=O)[O-])ccc1OCC(=O)O
inactive: [1] 5.95% | [2] 4.85% | [3] 3.75% | [4] 1.85% | [5] 9.85% | [6] 9.6%

O=C(CSc1nc(-c2ccccc2)c(-c2ccccc2)[nH]1)N/N=C/c1ccc(O)cc1
inactive: [1] -8.15% | [2] -3.2% | [3] -12.2% | [4] -21.9% | [5] 5.6% | [6] -25.6%

Cc1nc2c(N)n[nH]c(=O)n2n1
inactive: [1] -20.9% | [2] -14.4% | [3] -19.2% | [4] -54% | [5] 7.15% | [6] -4.7%

CSc1ccc(Nc2cc(=O)[nH]c(=O)[nH]2)cc1
inactive: [1] 14.6% | [2] 8.75% | [3] 18.1% | [4] 2.3% | [5] 3.7% | [6] -10.9%

NC(=O)c1ccccc1NC(=O)C(=O)C(C(=O)c1ccc(Cl)c(Cl)c1)C1OC(=O)c2ccccc21 (centres undefined)
inactive: [1] 53.2% | [2] 46.9% | [3] 32.9% | [4] 67.5% | [5] 57.9% | [6] 44.6%

O=C(Nc1ccc(S(=O)(=O)NC2CCCCC2)cc1)Oc1ccccc1C(=O)O
inactive: [1] 49% | [2] -1.65% | [3] 39.9% | [4] 26.1% | [5] 16.1% | [6] 32.1%

CC(=O)CC(=O)Nc1ccc(OS(N)(=O)=O)cc1
inactive: [1] -9.55% | [2] -22.4% | [3] 1.95% | [4] 3.1% | [5] 2.3% | [6] -15.2%

CCOC(=O)COc1ccc(OC)c2c1C(=O)CCC2
inactive: [1] 21.1% | [2] 16.7% | [3] 6.15% | [4] 29.2% | [5] 10% | [6] 15%

CCOC(=O)c1cc2ccccc2cc1N=N
inactive: [1] 8.3% | [2] 16.7% | [3] 15% | [4] -2.7% | [5] 23.2% | [6] 28.8%

CC1(C)C(=O)C=C(c2ccccc2)C1(O)c1ccccc1 (centres undefined)
inactive: [1] -9.45% | [2] -29.9% | [3] 16.9% | [4] 5.35% | [5] 22.4% | [6] -38.5%

CCCCCCCCCCCCCCCCCCOc1ccccn1
inactive: [1] -9.8% | [2] -32.1% | [3] -9.75% | [4] 2.55% | [5] -17.9% | [6] 3.25%

CC(C)CC(C)COC(=O)c1c(Cl)c(Cl)c(Cl)c(Cl)c1C(=O)O (centres undefined)
inactive: [1] 66.6% | [2] 62.6% | [4] 63.4%
active: [3] 77.9% | [5] 72.8% | [6] 77.3%

NC(=O)N/N=C/c1ccc([N+](=O)[O-])cc1
inactive: [1] 7.35% | [2] -2.6% | [3] -6.55% | [4] -24.1% | [5] 15.9% | [6] -4.2%

O=C(O)c1cc([N+](=O)[O-])cc([N+](=O)[O-])c1-c1ccccc1
inactive: [1] -10.4% | [2] -2.6% | [3] 6.2% | [4] -13.4% | [5] 44.6% | [6] -10%

CCN(CC)CCOc1cccc(NC(=O)CN(CC)CC)c1
inactive: [1] -8.2% | [2] -25.8% | [3] 15.3% | [4] 1.4% | [5] 17% | [6] 1.65%

O=C1C(N2CCCCC2)=C(c2ccccc2)c2ccccc21
inactive: [1] 5.1% | [2] 7.5% | [3] -3.6% | [4] -28.9% | [5] 17.1% | [6] -10.2%

CCOC(=O)c1c(NS(=O)(=O)c2ccc(C)cc2)sc(C)c1-c1ccccc1
inactive: [1] -21.4% | [2] -0.45% | [3] -6.2% | [4] 67.8% | [5] 6.85% | [6] -3.65%

COc1cc2c(cc1OC)C(c1c(-c3c(Cl)cccc3Cl)noc1C)=NCC2
inactive: [1] -3.8% | [2] -14.9% | [3] -11.8% | [4] 19.8% | [5] 3.2% | [6] -4.25%

CC(C)C(=O)NS(=O)(=O)c1ccccc1
inactive: [1] -14.6% | [2] -3.8% | [3] 0.5% | [4] -7.55% | [5] -14.4% | [6] -27.9%

O=C(CC(CC(=O)C(c1ccccc1)c1ccccc1)c1ccccc1)C(c1ccccc1)c1ccccc1
inactive: [1] 45.9% | [2] 18% | [3] 61.9% | [4] -0.6% | [5] -8.3% | [6] 29.6%

O=C(Cn1c(=O)ccn(C2OC(CO)C(O)C2F)c1=O)c1ccc(F)cc1 (centres undefined)
inactive: [1] -2.5% | [2] 0.3% | [3] -30.9% | [4] -48.8% | [5] 0.6% | [6] 3.1%

CCC(=O)OCC(CC(=O)NCCc1ccccc1)=NCCc1ccccc1
inactive: [1] 18.6% | [2] -0.6% | [3] 16.6% | [4] 9.15% | [5] 2.55% | [6] 14.9%

C=C1C2CCC(C2)C1(C)CC/C=C(/C)CO (centres undefined) (tested in a mixture with another compound)
inactive: [1] 34.4% and 47.7% | [2] 9.65% and 7.15% | [3] 33.2% and 41.6% | [4] 20.2% and 7.3% | [5] 35.5% and 19.8% | [6] 16.4% and 26.4%

CCCCSc1ncnc2nc[nH]c12
inactive: [1] -38% | [2] -15.4% | [3] -9.05% | [4] -21.4% | [5] -7.45% | [6] -15.7%

CO/C(=N\N=C\c1ccc(Cl)cc1Cl)c1ccncc1
inactive: [1] -25.9% | [2] -40.4% | [3] -53% | [4] -23.4% | [5] -27.8% | [6] -54.6%

CC1=C(C(=O)Nc2ccccc2)C(c2ccc(N(C)C)cc2)C(C(=O)Nc2ccccc2)=C(C)N1
inactive: [1] -13.7% | [2] 7.4% | [3] -6.3% | [4] 24.4% | [5] -6.8% | [6] 15.8%

CC(CC(=O)c1ccccc1)[N+](=O)[O-] (centres undefined)
inactive: [1] -10.6% | [2] -6.35% | [3] -3.3% | [4] -12.6% | [5] -7.85% | [6] 15.8%

CC(C)(C)NNC(=O)CCn1[nH]c(=O)c(Cl)c(Cl)c1=O
inactive: [1] -0.8% | [2] -5.25% | [3] -18.9% | [4] -2.25% | [5] -16% | [6] -12.3%

Cc1cc(C2=NCC(C)(C)S2)ccc1O
inactive: [1] 15.2% | [2] 7.8% | [3] 8.9% | [4] 10.2% | [5] 25% | [6] 29.5%

CSC(SC)c1cc(C)no1
inactive: [1] -11.3% | [2] 12.2% | [3] -7.45% | [4] 34.6% | [5] -10.2% | [6] -9.15%

Cc1noc(NS(=O)(=O)c2ccc(Nc3nc(CC(=O)Nc4ccccc4)cs3)cc2)c1C
inactive: [1] 18.4% | [2] -19.1% | [3] 17.2% | [4] 12.7% | [5] -17.1% | [6] 9.2%

COCCCC(=O)CNC(C)C
inactive: [1] -5.05% | [2] -42.1% | [3] -8.75% | [4] -15.4% | [5] -21.1% | [6] -14.4%

Oc1ccc(-c2c3ccccc3c(-c3ccc(O)cc3)c3ccccc23)cc1
inactive: [1] -0.85% | [2] -9.6% | [3] -31.6% | [4] -7.2% | [5] -9.15% | [6] 1.15%

COC1/C=C/OC2(C)Oc3c(C)c(O)c4c(c3C2=O)C(=O)C([N+](=O)[O-])=C(NC(=O)C(C)=C/C=C\C(C)C(O)C(C)C(O)C(C)C(OC(C)=O)C1C)C4=O (centres undefined)
inactive: [1] 21.7% | [2] 10.4% | [3] 29.4% | [4] 19.6% | [5] 24.4% | [6] 29.6%

OCCN1CCN=C1Cc1ccccc1
inactive: [1] 4.75% | [2] 11.9% | [3] 8.05% | [4] 14.2% | [5] -2.1% | [6] 29.4%

O=S(=O)(Nc1cccc(O)c1)c1ccccc1
inactive: [1] 6% | [2] -12.1% | [3] 6.8% | [4] 14.7% | [5] 3% | [6] 13.2%
